Compound activity from PubChem.
D1 antag = blocks dopamine activation of the human D1 receptor; HEK293 TREx D1 cells, calcium flux, dopamine EC80; stronger effect = lower value; activity change, negative = inhibition, % at 10 µM; actives 3.2% (n = 360,000); P21728; in the data active = activity change below about -30%; note: % is set by controls: 0 for no effect and ±100 for the full control effect
Target sequence (P21728 whole entry, looked up): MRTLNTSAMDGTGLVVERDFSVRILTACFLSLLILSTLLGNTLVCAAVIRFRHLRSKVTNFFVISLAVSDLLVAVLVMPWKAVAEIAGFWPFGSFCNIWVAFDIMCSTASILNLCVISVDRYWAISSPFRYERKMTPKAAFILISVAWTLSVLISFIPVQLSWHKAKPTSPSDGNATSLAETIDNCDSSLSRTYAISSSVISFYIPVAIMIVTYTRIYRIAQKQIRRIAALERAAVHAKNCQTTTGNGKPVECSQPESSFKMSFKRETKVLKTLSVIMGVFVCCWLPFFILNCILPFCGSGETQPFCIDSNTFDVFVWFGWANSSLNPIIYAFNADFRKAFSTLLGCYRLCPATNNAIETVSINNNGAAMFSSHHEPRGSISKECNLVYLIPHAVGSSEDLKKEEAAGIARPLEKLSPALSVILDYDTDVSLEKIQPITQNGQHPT
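Cells carrying a force-coupled, tetracycline-inducible human D1 receptor report calcium flux. Each well gets a 10 s baseline, compound with 180 s monitoring, then an EC80 dopamine stimulus with a second 180 s kinetic read.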
D1 PAM = potentiators of human D1 dopamine receptor; potentiation, % at 10 µM; actives 0.036% (n = 360,000); P21728; HEK293 TREx D1 cells, calcium flux, dopamine EC20 potentiation; in the data active = potentiation above about 30%; note: 0% is about no effect
TRHR agonist = activates the human TRH receptor | activation, % at 2 µM | AID 493084 | actives 0.18% (n = 360,000) | P34981 | TRHR cells, calcium flux fluo-8, FDSS agonist mode; note: 0% is about no effect
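Agonist-mode FDSS calcium read (Ex 480/Em 530, 1 s cycles) in 1536-well TRHR cells with fluo-8 dye, after 10-cycle baseline and 23 nL compound addition; TRH at EC20 (10 nM final) added afterwards for the enhancer phase.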
D1 ag = human D1 receptor agonism; HEK293 T-REx D1 cells, calcium flux, agonist mode; activation, % at 2 µM; actives 1% (n = 360,000); note: 0% is about no effect
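Tetracycline-induced HEK293 TREx D1 cells, force-coupled to calcium signalling, were dye-loaded with a no-wash calcium kit. Compound was pin-added after a 10 s baseline. Fluorescence was read kinetically at 1 cycle/s for 180 s, with calcium rises flagged as agonism.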
TRHR PAM = allosterically enhances the human TRH receptor; P34981; TRHR cells, fluo-8 calcium fluorescence, EC20 TRH enhancement; enhancement, % at 2 µM; actives 0.66% (n = 360,000); AID 493056; in the data active = enhancement above about 30%; note: 0% is about no effect
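TRHR-expressing cells loaded with fluo-8 calcium dye were read kinetically (ex 480/em 530) during compound addition, then stimulated with an EC20 of TRH (10 nM final). Enhancement of the Gq-mediated intracellular calcium response was scored.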
GRP78 ERSR act = inducers of ER stress response in human glioma cells; U87-MG GRP78 promoter luciferase reporter, 16 h; Potency, µM, for inactives: at the highest dose activation, most hits filed as activators; actives 0.02% (n = 420,000); active = well fitted activation curve with a large enough effect; inconclusive = small, poorly fitted or top-dose-only effect; inactive = no such curve, though single readings can be large or run the other way; note: potency is the fitted concentration of half-maximal effect; series mostly up to about 76 µM; % of control where 0% means no effect; nearly all actives have a fitted effect of over 35% in size
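Stably transfected U87-MG glioma cells carrying a GRP78-based luciferase sensor; 16 h compound incubation. Luminescence end-point read 10 min after Bright-Glo addition at room temperature.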
Active calls of the source: *; ? = inconclusive; · = no result given. Compounds with a hit are over-represented: about 4% of the library has one in this group of screens. Cut-off read from the data, not from the text of the source, unless noted: active = activation above about 30%; inactive = the rest.

SMILES | D1 antag | D1 PAM | TRHR agonist | D1 ag | TRHR PAM | GRP78 ERSR act
COc1cccc(NC(=O)Cn2c(SCC(=O)N3CCOCC3)nc3ccccc32)c1 | -2 | -1 | 0 | 2 | -3 | -3%
Cc1ccc(S(=O)(=O)Oc2ccc(/C=C3/C(=N)N4C(=NC3=O)SN=C4S(C)(=O)=O)cc2)cc1 | 7 | -8 | -1 | 0 | 6 | 14%
O=C(CSc1ccccn1)Nc1ccc(Cl)c([N+](=O)[O-])c1 | -34* | -5 | 0 | 8 | 1 | -3%
O=C(O)C1C2CCC(O2)C1C(=O)Nc1ccc(Cl)cc1F (configuration not stated) | 13 | -14 | 0 | 1 | -7 | -3%
COc1ccccc1NC(=S)N(CCc1c(C)[nH]c2ccccc12)Cc1cccs1 | -6 | -4 | 1 | -3 | -5 | -5%
Cc1ccc(NC(=O)C(=O)NCc2ccco2)cc1 | -31* | -2 | -1 | -3 | -4 | 0%
Cc1ccc(C(=O)Nc2ccncc2)o1 | -1 | -3 | 0 | -1 | -1 | -1%
C[C@@H](CN1CCC(Cc2ccccc2)CC1)[C@@H](O)c1ccc(O)cc1 | -33* | -6 | 1 | 7 | -2 | -4%
O=S(=O)(Nc1ccc(S(=O)(=O)N2CCCCCC2)cc1)c1cccs1 | -4 | -1 | -1 | 0 | 3 | -1%
Cc1cccc(-n2c(-c3csc(C(C)C)c3)n[nH]c2=S)c1 | 28 | 0 | 1 | 1 | -1 | -3%
O=C(CCN1C(=O)/C(=C/C=C/c2ccccc2)SC1=S)Nc1ccccn1 | 9 | 5 | 0 | 4 | 39* | -8%
CC(=O)Nc1ccc(NC(=O)COc2ccc3c(c2)CCC3)cc1 | -35* | 5 | -1 | 2 | 2 | -3%
COc1ccc(Cl)cc1S(=O)(=O)Nc1cccc(-c2ccc(N3CCCC3)nn2)c1 | 6 | 3 | 0 | 1 | -4 | 6%
CC(C)C(=O)Nc1nnc(SCC(=O)Nc2ccc3c(c2)OCO3)s1 | -41* | -6 | 0 | 12 | 2 | -4%
COc1ccccc1N1CCN(C(c2ccc(Cl)cc2)c2nnc(-c3cccc(F)c3)o2)CC1 (configuration not stated) | 29 | 0 | 0 | -1 | 5 | 0%
Cc1sc2ncnc(SCC(=O)N3CCCC(C(F)(F)F)C3)c2c1C (configuration not stated) | -38* | 6 | 1 | 1 | -2 | -2%
CCc1ccc(/C=C2\SC(=S)N(CCC(=O)NCCCN3CCOCC3)C2=O)cc1 | -37* | -14 | 1 | 17 | 3 | 5%
COc1ccc(Nc2c3c(nc4ccc(NC(=O)c5ccc(F)cc5)cc24)CCCC3)cc1OC | -2 | 2 | -1 | 0 | 42* | ?
CCNc1nc(Cl)nc(NCCOc2ccc(C)cc2)n1 | 2 | -5 | 1 | 3 | 1 | -4%
CN1CCN(C2=Cc3ccccc3Sc3cc(F)ccc32)CC1 | -62* | -9 | 0 | 8 | 1 | -8%
COc1cc(C(=O)Nc2ccc3c(c2)OCCO3)ccc1-n1cnnn1 | 3 | -4 | -1 | -1 | -10 | 0%
O=C(NCc1ccc(Cl)cc1)c1nccnc1CO | -20 | 0 | 1 | 1 | -2 | -4%
Cc1ccc(C(=O)CC2(O)C(=O)N(Cc3ccccc3)c3ccccc32)o1 (configuration not stated) | -14 | 6 | 0 | 0 | 1 | 4%
C[C@H](CO)N1C[C@H](C)[C@@H](CN(C)S(=O)(=O)c2ccccc2)Oc2c(NC(=O)Nc3ccccc3)cccc2C1=O | · | · | · | · | · | -2%
Cn1cc(S(=O)(=O)N2CCCCC2)cc1C(=O)NCc1ccc(Cl)cc1 | -11 | -3 | 1 | 9 | 3 | -4%
SMILES | D1 antag | D1 PAM | TRHR agonist | D1 ag | TRHR PAM | GRP78 ERSR act
CC(C)CC(NC(=O)OC(C)(C)C)c1cn([C@@H](Cc2ccc(O)cc2)C(=O)N2CCN(C(=O)OC(C)(C)C)CC2)nn1 (some centres not stated) | 2 | -4 | 0 | 3 | -3 | -1%
O=C(COc1ccc2c(-c3ccccc3)cc(=O)oc2c1)Nc1cccnc1 | -33* | -10 | 1 | 20 | -2 | -1%
N/C(=N\S(=O)(=O)c1cc(C(F)(F)F)cc(C(F)(F)F)c1)c1ccc(Cl)cc1 | -77* | -7 | 1 | 1 | 4 | -15%
CCOC(=O)c1cnc2ccc(OCC)cc2c1NCc1ccccc1OC | 3 | -1 | 0 | 4 | 0 | -6%
O=C(Nc1ccc(C(F)(F)F)cc1)N1CCN(c2ccnc3cc(Cl)ccc23)CC1 | -37* | -14 | 0 | 13 | -3 | -7%
CCN1CCN(CCCOc2ccc(-c3ccccc3)cc2)CC1 | -34* | -9 | 4 | 50* | -3 | 6%
O=C1S/C(=C/c2ccc(N3CCOCC3)o2)C(=O)N1Cc1c(F)cccc1Cl | · | 0 | 28 | 129* | -11 | 2%
C=CCNS(=O)(=O)CC12CCC(CC1=O)C2(C)C (configuration not stated) | 5 | -3 | 0 | 0 | -5 | -3%
COc1cc(C(=S)N2CCOCC2)ccc1OC(=O)c1ccccc1[N+](=O)[O-] | -33* | -4 | 0 | 6 | 4 | 0%
Cc1ccccc1CS(=O)(=O)c1nnc([C@H](Cc2ccccc2)NC(=O)OC(C)(C)C)o1 | -38* | -11 | -1 | 20 | 3 | -15%
COCc1[nH]c(=S)c(C#N)cc1C(=O)OC | -16 | -6 | 1 | 1 | 6 | 3%
COc1cccc(CSc2nc3n(n2)C(c2ccc(C(=O)O)cc2)C(C(=O)Nc2ccccc2)=C(C)N3)c1 (configuration not stated) | -1 | -2 | 0 | 3 | -2 | -4%
Cc1ccc2c(c1)c(=O)c1ccccc1n2CCCC(=O)Nc1ccc(C)c(F)c1 | -48* | -2 | -1 | 7 | 12 | -1%
CNc1nc(-c2ccccc2C)nc2ccccc12 | · | · | · | · | · | -3%
CCc1ccccc1NC(=O)c1ccc2c(c1)nnn2C1CCCC1 | -30* | 0 | 0 | 5 | 1 | -1%
Cc1cc2cc(CNC(=O)C3CCCC3)ccc2n1C | -30* | -13 | 0 | 2 | -9 | 2%
COc1ccccc1C(=O)NNC(=S)NC(=O)c1sc2ccccc2c1Cl | 9 | 9 | 11 | 213* | 6 | 12%
c1ccc(Cn2nnnc2CN2CCOCC2)cc1 | -34* | -11 | 0 | 4 | 3 | -4%
COCCn1c(COc2ccc(C)cc2)nc2ccccc21 | -23 | 0 | -1 | 3 | 3 | 3%
O=C(c1ccc(OC2CCN(CCc3ccccc3)CC2)cc1)N1CCC(CO)CC1 | -44* | -14 | -1 | 14 | 3 | -6%
COc1ccccc1NC(=O)CSCc1cc(=O)c2cccc(Cl)c2[nH]1 | -48* | -1 | 0 | 1 | 4 | -3%
